From PubChem BioAssay (NCI)
Values joined by “and” are separate entries in the source; they are usually repeats but may differ in a detail not shown here. Equal values may be shown once. The panel holds about 83,000 compounds, 20% with a hit somewhere; the sample as a whole holds those more often.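 Results are percent growth after 48 hours of single-concentration exposure. 100 means growth as in untreated cells, lower positive values show inhibition; negative values down to -100 show cell death.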 Values without a mark were called inactive. Active and inactive are the calls of the source. Rule for the calls: active = growth percent below 10; inactive = the rest.

How the values were obtained:
Test in all cases: NCI-60 one-dose screen, 48 h (100 = growth as untreated, 0 = no growth, -100 = all killed)
NCI-H23 lung = system: NCI-H23 lung
NCI-H226 lung = system: NCI-H226 lung
NCI-H322M lung = system: NCI-H322M lung
HOP-62 NSCLC = settings: 10 µM
NCI-H460 lung = system: NCI-H460 lung
NCI-H522 lung = system: NCI-H522 lung
A549/ATCC NSCLC = system: A549/ATCC NSCLC
786-0 renal = system: 786-0 renal
COLO 205 colon = system: COLO 205 colon
HOP-92 NSCLC = system: HOP-92 NSCLC

SMILES: COc1ccc2c(c1)[nH]c1c(/C=C/c3ccccc3)nccc12
- growth (NCI-H23 lung; 10 µM): 60.8%
- growth (NCI-H226 lung; 10 µM): 73%
- growth (NCI-H322M lung; 10 µM): 70.5%
- growth (HOP-62 NSCLC): 71.8%
- growth (NCI-H460 lung; 10 µM): 56.2%
- growth (NCI-H522 lung; 10 µM): 40.3%
- growth (A549/ATCC NSCLC; 10 µM): 87.3%
- growth (786-0 renal; 10 µM): 62.9%
- growth (COLO 205 colon; 10 µM): 14.4%

SMILES: O=C1C(Cl)=C(Cl)C(Cl)(Cl)C(Cl)C1(Cl)Cl (configuration not stated)
- growth (NCI-H23 lung; 10 µM): 106%
- growth (NCI-H226 lung; 10 µM): 105%
- growth (NCI-H322M lung; 10 µM): 103%
- growth (HOP-62 NSCLC): 98.5%
- growth (NCI-H460 lung; 10 µM): 118%
- growth (HOP-92 NSCLC; 10 µM): 104%
- growth (NCI-H522 lung; 10 µM): 89.3%
- growth (A549/ATCC NSCLC; 10 µM): 105%
- growth (786-0 renal; 10 µM): 102%
- growth (COLO 205 colon; 10 µM): 105%

SMILES: C=C1N(C)c2ccc(Cl)cc2C1(C)C
- growth (NCI-H23 lung; 10 µM): 52%
- growth (NCI-H226 lung; 10 µM): 67.6%
- growth (NCI-H322M lung; 10 µM): 84.2%
- growth (NCI-H460 lung; 10 µM): 39.4%
- growth (HOP-92 NSCLC; 10 µM): 48.1%
- growth (NCI-H522 lung; 10 µM): 23.7%
- growth (A549/ATCC NSCLC; 10 µM): 44.4%
- growth (786-0 renal; 10 µM): 75.8%
- growth (COLO 205 colon; 10 µM): 23.7%

SMILES: O=S(=O)(c1cc(Cl)ccc1O)c1cc(Cl)ccc1O
- growth (NCI-H23 lung; 10 µM): 84.6%
- growth (NCI-H226 lung; 10 µM): 78.1%
- growth (NCI-H322M lung; 10 µM): 106%
- growth (NCI-H460 lung; 10 µM): 85.1%
- growth (HOP-92 NSCLC; 10 µM): 6.03% (active)
- growth (NCI-H522 lung; 10 µM): 63.9%
- growth (A549/ATCC NSCLC; 10 µM): 81.3%
- growth (786-0 renal; 10 µM): 86.7%
- growth (COLO 205 colon; 10 µM): 105%

SMILES: S=P(N1CC1)(N1CC1)N1CC1
- growth (NCI-H23 lung; 10 µM): 100% and 73.4%
- growth (NCI-H23 lung; 100 µM): 33%
- growth (NCI-H226 lung; 10 µM): 102% and 80.4%
- growth (NCI-H226 lung; 100 µM): 62.4%
- growth (NCI-H322M lung; 10 µM): 102% and 98.2%
- growth (NCI-H322M lung; 100 µM): 89.4%
- growth (NCI-H460 lung; 10 µM): 116% and 40.2%
- growth (NCI-H460 lung; 100 µM): 26.3%
- growth (HOP-92 NSCLC; 10 µM): 99.9%
- growth (HOP-92 NSCLC; 100 µM): 36.1%
- growth (NCI-H522 lung; 10 µM): 104% and 82.9%
- growth (NCI-H522 lung; 100 µM): 59.5%
- growth (A549/ATCC NSCLC; 10 µM): 103% and 69.9%
- growth (A549/ATCC NSCLC; 100 µM): 52.2%
- growth (786-0 renal; 10 µM): 100% and 83.6%
- growth (786-0 renal; 100 µM): 21.6%
- growth (COLO 205 colon; 10 µM): 106% and 121%
- growth (COLO 205 colon; 100 µM): 78.6%

SMILES: Cc1cc(N=C2C=CC(=[N+](C)C)C=C2)c(N)cc1N
- growth (NCI-H23 lung; 10 µM): 78.2%
- growth (NCI-H226 lung; 10 µM): 97.9%
- growth (NCI-H322M lung; 10 µM): 93.7%
- growth (NCI-H460 lung; 10 µM): 102%
- growth (HOP-92 NSCLC; 10 µM): 97.3%
- growth (NCI-H522 lung; 10 µM): 77.7%
- growth (A549/ATCC NSCLC; 10 µM): 84.6%
- growth (786-0 renal; 10 µM): 96%
- growth (COLO 205 colon; 10 µM): 95.8%

SMILES: N#C/C(=C/N1C(=O)/C(=C/c2ccc([N+](=O)[O-])cc2)SC1=S)c1nc2ccccc2s1
- growth (NCI-H23 lung; 10 µM): 89.1%
- growth (NCI-H226 lung; 10 µM): 63.8%
- growth (NCI-H322M lung; 10 µM): 88.1%
- growth (NCI-H460 lung; 10 µM): 90.3%
- growth (HOP-92 NSCLC; 10 µM): 66.8%
- growth (NCI-H522 lung; 10 µM): 78.7%
- growth (A549/ATCC NSCLC; 10 µM): 91.4%
- growth (786-0 renal; 10 µM): 94.8%
- growth (COLO 205 colon; 10 µM): 90.3%

SMILES: COc1cccc(C(c2cc3c(cc2O)OCO3)N2CCOCC2)c1OC (configuration not stated)
- growth (NCI-H23 lung; 10 µM): 109%
- growth (NCI-H226 lung; 10 µM): 99.6%
- growth (NCI-H322M lung; 10 µM): 101%
- growth (NCI-H460 lung; 10 µM): 104%
- growth (HOP-92 NSCLC; 10 µM): 99.6%
- growth (NCI-H522 lung; 10 µM): 94.8%
- growth (A549/ATCC NSCLC; 10 µM): 99.9%
- growth (786-0 renal; 10 µM): 101%
- growth (COLO 205 colon; 10 µM): 111%

SMILES: CC1CCC2(C(=O)O)CCC3(C)C(=CCC4C5(C)CC(O)C(O)C(C)(CO)C5C(O)CC43C)C2C1C (configuration not stated)
- growth (NCI-H23 lung; 10 µM): 94.6%
- growth (NCI-H226 lung; 10 µM): 115%
- growth (NCI-H322M lung; 10 µM): 98.7%
- growth (NCI-H460 lung; 10 µM): 111%
- growth (HOP-92 NSCLC; 10 µM): 79%
- growth (NCI-H522 lung; 10 µM): 87.9%
- growth (A549/ATCC NSCLC; 10 µM): 27%
- growth (786-0 renal; 10 µM): 110%
- growth (COLO 205 colon; 10 µM): 112%

SMILES: Cc1cc(Cl)ccc1NC(=O)/C(Cl)=C1/Sc2ccccc2NC1=O
- growth (NCI-H23 lung; 10 µM): 88.4%
- growth (NCI-H226 lung; 10 µM): 90.3%
- growth (NCI-H322M lung; 10 µM): 102%
- growth (NCI-H460 lung; 10 µM): 99.4%
- growth (HOP-92 NSCLC; 10 µM): 70.5%
- growth (NCI-H522 lung; 10 µM): 104%
- growth (A549/ATCC NSCLC; 10 µM): 112%
- growth (786-0 renal; 10 µM): 92.9%

SMILES: NCc1c(O)ccc2ccccc12
- growth (NCI-H23 lung; 10 µM): 102%
- growth (NCI-H226 lung; 10 µM): 96.2%
- growth (NCI-H322M lung; 10 µM): 96.4%
- growth (NCI-H460 lung; 10 µM): 108%
- growth (HOP-92 NSCLC; 10 µM): 73%
- growth (NCI-H522 lung; 10 µM): 95%
- growth (A549/ATCC NSCLC; 10 µM): 94.7%
- growth (786-0 renal; 10 µM): 103%
- growth (COLO 205 colon; 10 µM): 105%

SMILES: O=c1[nH]cc(/C=N\Nc2ccccc2)c(=O)[nH]1
- growth (NCI-H23 lung; 10 µM): 89.9%
- growth (NCI-H226 lung; 10 µM): 87.7%
- growth (NCI-H322M lung; 10 µM): 58.1%
- growth (NCI-H460 lung; 10 µM): 47.6%
- growth (HOP-92 NSCLC; 10 µM): 96.7%
- growth (NCI-H522 lung; 10 µM): 19.7%
- growth (A549/ATCC NSCLC; 10 µM): 29.4%
- growth (786-0 renal; 10 µM): 79.6%
- growth (COLO 205 colon; 10 µM): 67.9%
